Bioassay records: PubChem BioAssay, National Center for Advancing Translational Sciences (NCATS)
SW480 rerep = DNA re-replication induction in SW480 cells. SW480 DNA re-replication, Hoechst DNA content imaging, 48 h. Potency, µM (doses to about 46.1 µM), for the others: at the highest dose re-replication activation, most hits filed as activators. hit rate 1.8% among 340,000. AID 624297; further: potency means the concentration at half of the fitted maximal effect; % of control where 0% means no effect; nearly all actives have a fitted effect of over 55% in size
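250 cells/well; 23 nL cpd via pin tool; 48 hr, 37 C, 5% CO2; Hoechst 40 min; imager read of total nuclear intensity, ex 405/em 500-530 nm.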
RORg inh = inhibitors of mouse ROR gamma transcriptional activity; Drosophila S2 Gal4-RORgamma UAS-luciferase reporter, 20 h; AID 2551; hit rate 5.4% among 310,000; Potency, µM (series often up to 53.6 µM), for the others: top-dose activity change, negative = inhibition, hits mostly inhibitors; P51450; further: potency means the concentration at half of the fitted maximal effect; on the % scale 0 is the no-effect control and ±100 the full control effect; nearly all actives have a fitted effect of over 60% in size
Target sequence (P51450 whole entry, looked up, the tested form may be a part): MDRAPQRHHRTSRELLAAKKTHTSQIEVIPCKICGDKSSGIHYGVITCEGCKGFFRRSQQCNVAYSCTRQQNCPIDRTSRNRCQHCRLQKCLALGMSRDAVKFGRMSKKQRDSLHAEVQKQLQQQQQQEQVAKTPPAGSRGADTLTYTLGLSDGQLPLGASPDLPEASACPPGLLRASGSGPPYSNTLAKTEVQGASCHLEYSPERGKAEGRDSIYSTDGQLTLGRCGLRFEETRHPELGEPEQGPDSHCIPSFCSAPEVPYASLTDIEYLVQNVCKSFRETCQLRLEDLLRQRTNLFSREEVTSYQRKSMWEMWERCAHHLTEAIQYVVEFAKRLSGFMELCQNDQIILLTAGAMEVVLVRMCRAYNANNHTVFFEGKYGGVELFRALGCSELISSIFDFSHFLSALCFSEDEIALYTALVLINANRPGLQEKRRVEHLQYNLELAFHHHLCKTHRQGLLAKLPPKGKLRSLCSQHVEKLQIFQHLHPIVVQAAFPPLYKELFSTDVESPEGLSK
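Read-out: Photinus luciferase luminescence; inhibitors lower reporter signal. Insect Schneider cells with Gal4-ROR gamma fusion under metallothionein promoter, UAS reporter; 700 uM final copper sulfate induction, 20 hr, ambient temperature.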
VP16 counter = Gal4-VP16 reporter inhibition counter-screen; Potency, µM (highest dose often 53.6 µM), without a hit: top-dose activity, negative = inhibition, actives largely listed as inhibitors; AID 2546; hit rate 3.5% among 310,000; Drosophila S2 Gal4-VP16 UAS-luciferase, luminescence, 20 h;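 further: Gal4-VP16 expression switched on by copper sulfate through the metallothionein promoter; potency means the concentration at half of the fitted maximal effect; on the % scale 0 is the no-effect control and ±100 the full control effect; nearly all actives have a fitted effect of over 50% in size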
IL1B secr inh = inhibitors of inflammasome signaling (IL-1 beta secretion). activity change, % at 57.5 µM. hit rate 4.7% among 360,000. THP-1 LPS/ATP IL-1B secretion, AlphaLISA, 16 h; hits give low values; in the data active means activity change below about -50%; inconclusive means mostly about -30% to -49%; further: on the % scale 0 is the no-effect control and ±100 the full control effect
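Secreted IL-1B measured by AlphaLISA bead assay after 16 h compound exposure of THP-1 cells; compounds (final up to 57.5 uM) added 1 h before LPS (250 ng/mL) and ATP (1.25 mM) stimulation; lower signal means less secretion.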
MCF10A rereplic = inducers of DNA re-replication in MCF 10A breast cells | Potency, µM (top dose mostly 46.1 µM), for inactives: at the highest dose activity, positive = re-replication, usual class: activators | MCF 10A DNA re-replication, Hoechst nuclear intensity, 48 h | hit rate 2.9% among 350,000; further: potency means the concentration at half of the fitted maximal effect; % of control where 0% means no effect; nearly all actives have a fitted effect of over 50% in size
The depositor's hits bear a star; [ ] = remark or other dose. In the library only some 11% were active in any assay of this set; here they are far more common. Unless noted, the call rests on the fitted dose curve; in most records, active means well fitted curve in the direction sought with a large enough effect; inconclusive means small, poorly fitted or top-dose-only effect, or another doubt; inactive means no such curve, though single readings can be large; an effect the other way counts as inactive or inconclusive.

Screening O=C1c2ccccc2C2=Nc3ccccc3SC(c3cccc(F)c3)C12 (stereo unspecified) returned SW480 rerep inconclusive, RORg inh 36.7%, VP16 counter -9.7%, IL1B secr inh -6.5 and MCF10A rereplic 11.6µM*.
Cc1ccc(S(=O)(=O)N2C[C@H]3C(=O)C[C@@H](c4ccccc4F)N(S(=O)(=O)c4ccc(C)cc4)[C@H]3C[C@H]2c2cccc3ccccc23)cc1 was read as IL1B secr inh -9.8.
For O=C(N/C(=C/c1ccccc1Cl)C(=O)N1CCCCC1)c1ccco1 the results were SW480 rerep -1.8%, IL1B secr inh -16.4 and MCF10A rereplic -0.4%.
Screening CC(C)C(NC(=O)c1c(F)cccc1F)C(=O)N1CCN(S(=O)(=O)/C=C/c2ccccc2)CC1 (stereo unspecified) returned SW480 rerep -14.9%, IL1B secr inh -4.4 and MCF10A rereplic 17.1%.
`COCCN=c1scc(-c2cccs2)n1/N=C(\C)c1ccco1` gave SW480 rerep -283.8%[1.84 µM], RORg inh inconclusive, VP16 counter inconclusive, IL1B secr inh inconclusive and MCF10A rereplic 4.1%.
`COC(=O)[C@@H]1C[C@]2(OC(=O)c3ccccc3)C=CC(=O)C[C@@H]2N1C(=O)OCc1ccccc1` gave SW480 rerep 20.6µM*, RORg inh inconclusive, VP16 counter inconclusive, IL1B secr inh -106.6* and MCF10A rereplic 16.4µM*.
Fc1ccc(NC(=S)NC2CC3CCCC(C2)N3Cc2cccs2)cc1 (stereo unspecified) was read as SW480 rerep -5.7%, RORg inh 10µM*, VP16 counter inconclusive, IL1B secr inh inconclusive and MCF10A rereplic -8.0%.
For O=C(CCCCCn1c(=S)[nH]c2ccc(N3CCOCC3)cc2c1=O)NCc1ccccc1Cl the results were SW480 rerep inconclusive, RORg inh -44.2%, VP16 counter 2.8%, IL1B secr inh 10.6 and MCF10A rereplic 18.4µM*.
For Cn1c(C(=O)N2CCN(c3nc4ccccc4s3)CC2)cc2sccc21 the results were SW480 rerep 6.0%, RORg inh 17.2%, VP16 counter 8.5%, IL1B secr inh -12.1 and MCF10A rereplic 1.0%.
For CCn1c2ccccc2c2cc(/C=N/n3cn[nH]c3=S)ccc21 the results were SW480 rerep 3.66µM*, RORg inh 1.12µM*, VP16 counter 7.08µM*, IL1B secr inh -11.9 and MCF10A rereplic inconclusive.
CC(C)C(=O)N1CCN(c2ccccc2NC(=O)c2cccc3ccccc23)CC1 was read as SW480 rerep 3.5%, RORg inh 51.5%, VP16 counter 1.0%, IL1B secr inh 14.6 and MCF10A rereplic inconclusive.
`FC(F)(F)c1nnc(-c2ccccc2)nc1N1CCCC1` gave SW480 rerep -3.5%, RORg inh -2.4%, VP16 counter 5.9%, IL1B secr inh -8.2 and MCF10A rereplic -2.8%.
`CCc1ccccc1NC(=O)Nc1ccc(F)cc1F` gave SW480 rerep -9.4%, RORg inh 37.0%, VP16 counter -0.7%, IL1B secr inh -2.0 and MCF10A rereplic -1.8%.
`COC(=O)[C@H](C)NC(=O)c1cc2c(cn1)[nH]c1ccccc12` gave SW480 rerep 0.2%, RORg inh 4.2%, VP16 counter 13.8%, IL1B secr inh -85.5* and MCF10A rereplic 3.6%.
`COCCNC(=O)C(c1ccc(Cl)cc1)N(CCOC)C(=O)CCC(=O)Nc1ccccn1` (stereo unspecified) gave SW480 rerep -45.1%, RORg inh 9.9%, VP16 counter 0.9%, IL1B secr inh 2.3 and MCF10A rereplic -10.0%.
For Cc1ccccc1NC(=O)/C(C#N)=C\c1cc(C)n(-c2ccc(C(=O)O)cc2)c1C the results were SW480 rerep -14.7%, RORg inh 41.9%, VP16 counter 1.2%, IL1B secr inh -56.2* and MCF10A rereplic 0.5%.
`Cc1cc(C)c(C)c(S(=O)(=O)N2CCN(c3ccccn3)CC2)c1C` gave SW480 rerep -15.3%, RORg inh -14.8%, VP16 counter 5.6%, IL1B secr inh 10.9 and MCF10A rereplic 9.7%.
CSc1nsc(/C=C/Nc2ccc(F)cc2)c1C#N was read as SW480 rerep 30.1%, RORg inh -18.9%, VP16 counter 1.7%, IL1B secr inh 10.5 and MCF10A rereplic inconclusive.
Screening COCCNC(=O)C(c1ccc(C)cc1)N(Cc1ccccc1)C(=O)CCC(=O)Nc1ccccn1 (stereo unspecified) returned SW480 rerep 1.6%, RORg inh 9.9%, VP16 counter -1.4%, IL1B secr inh -10.8 and MCF10A rereplic 14.1%.
`CCCOc1cccc(NC(=O)c2c(-c3ccccc3)noc2C)c1` gave SW480 rerep 1.1%, RORg inh -2.8%, VP16 counter -8.6%, IL1B secr inh -26.0 and MCF10A rereplic 12.6%.
For COc1ccc([N+](=O)[O-])cc1NCC(=O)Nc1cc(S(=O)(=O)N2CCCCC2)ccc1C the results were SW480 rerep -6.0%, IL1B secr inh -0.5 and MCF10A rereplic -5.1%.
`S=c1[nH]ncn1/N=C/c1ccc(N2CCOCC2)cc1` gave SW480 rerep -5.3%, RORg inh inconclusive, VP16 counter -94.5%, IL1B secr inh 4.5 and MCF10A rereplic -0.2%.
CC(=O)N1CCN(C(=O)c2cccc(S(=O)(=O)Nc3c(C)n(C)n(-c4ccccc4)c3=O)c2)CC1 was read as SW480 rerep -1.6%, IL1B secr inh 5.3 and MCF10A rereplic 0.3%.
`O=C(COC(=O)c1ccccc1OCc1ccccc1Cl)NCC1CCCO1` (stereo unspecified) gave SW480 rerep -4.8%, IL1B secr inh -50.8* and MCF10A rereplic 1.1%.
Screening CC(=O)N(C)Cc1ccc(C(=O)CSc2nnc(C3CC3)n2C2CC2)cc1 returned SW480 rerep -7.7%, IL1B secr inh 15.2 and MCF10A rereplic -1.0%.
CNCCC=C1c2ccccc2CCc2ccccc21 was read as SW480 rerep -76.7%, RORg inh 15.8%, VP16 counter -3.1%, IL1B secr inh -64.3* and MCF10A rereplic inconclusive.
Screening Cc1cc(C)n2nc(N)c(N=Nc3ccccc3)c2n1 returned SW480 rerep -1.3%, RORg inh -35.3%, VP16 counter -6.2%, IL1B secr inh -12.4 and MCF10A rereplic 7.8%.
Screening COc1cc(OC)cc(C(=O)OCC(=O)Nc2nnc(-c3ccccc3)o2)c1 returned SW480 rerep -69.4%, IL1B secr inh -2.8 and MCF10A rereplic 2.2%.
For COc1ccc(-c2cc(C3CCN(Cc4ccc([N+](=O)[O-])cc4)CC3)[nH]n2)cc1 the results were SW480 rerep 2.9%, RORg inh 31.0%, VP16 counter 7.8%, IL1B secr inh -84.0* and MCF10A rereplic -2.6%.
